# In the supplement of paper PMC7156485:
# ± gives the standard deviation of the averaged measurements.
# How the values were obtained:
# Conditions in all cases: concentration: 10 µM; 24 h
# [1] = system: HCC1569; assay: cell number relative to DMSO (% of DMSO); higher = more cells (less growth inhibition / toxicity)
# How it was run: (§1)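 Using 384-well plates with 800 cells per well in RPMI plus 10% FBS, HCC1569 and TDF cells were exposed to compounds at 10 µM, in triplicate, for 24 h at 37 °C. Imaging of six fields per well at ×10 followed H1.0 and DAPI staining. The reported quantity, H1.0 nuclear intensity or cell number, is a median of replicates given as percent of the plate control, and HCC1569 values were smoothed for positional effects.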
# [2] = system: TDF; assay: as above
# How it was run: as §1
# [3] = system: TDF; assay: H1.0 immunofluorescence intensity relative to DMSO (% of DMSO); higher = stronger H1.0 induction, active = 120 or more
# How it was run: as §1
# [4] = system: HCC1569; assay: H1.0 immunofluorescence intensity relative to DMSO (% of DMSO); higher = stronger H1.0 induction, active = 140 or more
# How it was run: as §1
# 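Throughout, for H1.0 immunofluorescence intensity relative to DMSO: TDF is a line of transformed human dermal fibroblasts of mesenchymal origin.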
# 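Throughout, for cell number relative to DMSO: TDF denotes transformed human dermal fibroblasts of mesenchymal origin.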
Compound,cell number [1],cell number [2],H1.0 immunofluorescence intensity [3],H1.0 immunofluorescence intensity [4]
"CCCCCC=CCC=CCC=CCCCCC(=O)O [6(Z), 9(Z), 12(Z)-Octadecatrienoic Acid]",101,93.2,91.1 (inactive),105 (inactive)
CC(N)=NCCCC[C@H](N)C(=O)O.Cl [L-N6-(1-Iminoethyl)lysine hydrochloride],103,109,84.8 (inactive),91.6 (inactive)
CCCCC=CCCCCCCCCC(=O)O [10(E)-Pentadecenoic acid],103,95.8,110 (inactive),101 (inactive)
NC(C(=O)O)C1CC(Cl)=NO1 (stereo unspecified) [Acivicin],93.2,68.8,122 (active),108 (inactive)
"O=c1ccc2ccc(O)c(O)c2o1 [7,8-dihydroxy-2H-chromen-2-one]",99.2,79.9,96.2 (inactive),91 (inactive)
O=c1[nH]c2cc([N+](=O)[O-])c([N+](=O)[O-])cc2[nH]c1=O,105,111,91.9 (inactive),91.4 (inactive)
COc1cc(C=CC(=O)c2ccc(O)cc2O)ccc1O [Homobutein],95.5,101,92 (inactive),100 (inactive)
Clc1ccc(C(Cn2ccnc2)OCc2ccsc2Cl)c(Cl)c1 (stereo unspecified) [Tioconazole],102,94.9,103 (inactive),113 (inactive)
"Cl.c1ccc(C2CN3CCSC3=N2)cc1 (single isomer, unassigned; (-)) [(-)-Tetramisole hydrochloride]",108,97.3,92.4 (inactive),98.7 (inactive)
"CCCCCCCC(=O)OCC(CO)OC(=O)CCCCCCC (stereo unspecified) [1,2-Dioctanoyl-SN-glycerol]",98.8,101,92.3 (inactive),98.6 (inactive)
Cc1cncc2cccc(S(=O)(=O)N3CCCN(C(=O)CN)CC3C)c12.Cl.Cl.O (stereo unspecified) [Rho Kinase Inhibitor IV],78.3,42.8,98.4 (inactive),131 (inactive)
CCCCC1C(=O)N(c2ccccc2)N(c2ccccc2)C1=O [Phenylbutazone],101 ± 1.3,106 ± 10,93.7 (inactive),97.5 (inactive)
CN(C)CCCN1c2ccccc2CCc2ccccc21.Cl [Imipramine hydrochloride],108,98.4,97.2 (inactive),105 (inactive)
COc1ccc(Cl)cc1NC(=O)Nc1cc(C)nc2ccccc12 [IGF-1R Inhibitor II],103,97.7,98.8 (inactive),106 (inactive)
O=C(O)c1ccc(NC(=O)[C@H](CC2CCCC2)n2cnc(C(F)(F)F)c2)nc1,100,100,96.9 (inactive),106 (inactive)
CC(C)CC(NC(=O)C(COC(C)(C)C)NC(=O)C(Cc1ccc(O)cc1)NC(=O)C(CO)NC(=O)C(Cc1c[nH]c2ccccc12)NC(=O)C(Cc1cnc[nH]1)NC(=O)C1CCC(=O)N1)C(=O)NC(CCCN=C(N)N)C(=O)N1CCCC1C(=O)NNC(N)=O (stereo unspecified) [Goserelin],100,105,94.5 (inactive),103 (inactive)
O=C(O)CCCC=CCC1C(=O)CC(O)C1C=CC(O)CCc1ccccc1 (stereo unspecified) [17-Phenyl-trinor-prostaglanding E2],105,102,106 (inactive),97.5 (inactive)
O[C@@H]1[C@@H](O)[C@H](OC/C=C/c2ccccc2)O[C@H](CO[C@@H]2OC[C@H](O)[C@H](O)[C@H]2O)[C@H]1O,97,103,100 (inactive),90.3 (inactive)
NC(CO)C(=O)NNCc1ccc(O)c(O)c1O (stereo unspecified) [Benserazide],95.2,82,101 (inactive),97.6 (inactive)
CC(O)CCCC(O)C=CC1C(O)CC(O)C1CC=CCCCC(=O)O [19(R)-Hydroxy-prostaglandin F2a],104,101,93.3 (inactive),95.9 (inactive)
O=C(CCCN1CCC(O)(c2cccc(C(F)(F)F)c2)CC1)c1ccc(F)cc1 [Trifluperidol],100,95.7,97.3 (inactive),102 (inactive)
CCN(CC)CCNC(=O)c1cc(Cl)c(N)cc1OC [Metoclopramide],102,105,97.1 (inactive),108 (inactive)
Nc1nc2ccc(OC(F)(F)F)cc2s1 [Riluzole],98.4,98.6,94.6 (inactive),94.6 (inactive)
O=C(O)C=Cc1c[nH]c2ccccc12 [3-Beta-Indoleacrylic acid],97.9,101,94.8 (inactive),95.1 (inactive)
O=S(=O)(O)C1CCNCC1 [Piperidine-4-sulphonic acid],92.6,101,89 (inactive),122 (inactive)

Compound,cell number [1],cell number [2],H1.0 immunofluorescence intensity [3],H1.0 immunofluorescence intensity [4]
CCOC(=O)C=C(C)C=CC=C(C)C=Cc1c(C)cc(OC)c(C)c1C [Etretinate],104,97.6,101 (inactive),115 (inactive)
CC[N+](CC)(CC)CC(=O)Nc1c(C)cccc1C.[Br-] [Lidocaine N-ethyl bromide quaternary salt],106,108,88.4 (inactive),94.3 (inactive)
COc1cc(OC)cc(-c2cc3cnc(N)nc3nc2NC(=O)NC(C)(C)C)c1,84.2,90.4,101 (inactive),139 (inactive)
CCCCCC(O)C=CC1C(O)CC(O)C1CC=CCCCC(=O)O (stereo unspecified) [Dinoprost],100,106,93.2 (inactive),109 (inactive)
Cl.Nc1ccn(C2OC(CO)C(O)C2O)c(=O)n1 [Cytosine-1-beta-D-arabinofuranoside hydrochloride],75.3,45.5,121 (active),100 (inactive)
Nc1ncnc2c1C(=O)N(c1ccc(C3CCC(CC(=O)O)CC3)cc1)CCO2 (stereo unspecified),103,95.7,99.8 (inactive),98.5 (inactive)
CC(C=CC1=C(C)CCCC1(C)C)=CC=CC(C)=CC(=O)Nc1ccc(O)cc1 [Retinoic acid p-hydroxyanilide],42.9,85.3,100 (inactive),185 (active)
CCC1OC(=O)C(C)C(OC2CC(C)(OC)C(O)C(C)O2)C(C)C(OC2OC(C)CC(N(C)C)C2O)C(C)(O)CC(C)C(=NOCOCCOC)C(C)C(O)C1(C)O (stereo unspecified) [Roxithromycin],106,98.4,95.2 (inactive),92.1 (inactive)
CN(C)CCC=C1c2ccccc2CCc2ccccc21.Cl [Amitriptyline.HCl],105,89.4,99.6 (inactive),123 (inactive)
CNC1C(O)C(NC)C2OC3(O)C(=O)CC(C)OC3OC2C1O.Cl.Cl (stereo unspecified) [Spectinomycin.2HCl],98.8,106,94.4 (inactive),100 (inactive)
Nc1nccc(-c2c(-c3ccc(F)cc3)ncn2C2CCNCC2)n1,84.5,89.4,88.6 (inactive),143 (active)
CC(C=CC1=C(C)CCCC1(C)C)=CC=CC(C)=CC(=O)O [9-cis Retinoic acid],105 ± 4.8,106 ± 5.2,87.8 (inactive),116 (inactive)
"CC(C)(C)C1(O)CCN2CC3c4ccccc4CCc4cccc(c43)C2C1.Cl (single isomer, unassigned; (+)) [(+)-Butaclamol hydrochloride]",54,49.9,126 (active),251 (active)
COc1ccc(C(=O)Nc2sc3c(c2C(N)=O)CCCC3)cc1OC [Flt-3 Inhibitor],96.7,105,94.7 (inactive),119 (inactive)
Cl.Nc1cc(Cl)c(NC2=NCCN2)c(Cl)c1 [p-Aminoclonidine hydrochloride],100,114,97.1 (inactive),88.3 (inactive)
CON=C(C(=O)NC1C(=O)N2C(C(=O)[O-])=C(CSc3nc(=O)c([O-])nn3C)CSC12)c1csc(N)n1.[Na+].[Na+] (stereo unspecified) [Ceftriaxone sodium],101,99.8,99.3 (inactive),94 (inactive)
CCC=CCC=CCC=CCC=CC=CC(O)CCCC(=O)O (racemic),106,94.7,103 (inactive),99 (inactive)
CCCCC(=O)N(Cc1ccc(-c2ccccc2-c2nn[nH]n2)cc1)[C@H](C(=O)O)C(C)C,98.8,112,93.7 (inactive),100 (inactive)
"CCN(NO)C1=CC(=O)C(=O)C=C1 [ET-3,4-dephostatin]",79.5,97.7,94.7 (inactive),151 (active)
CC(C)NCC(O)c1ccc(O)c(O)c1.O=C(O)C(O)C(O)C(=O)O (stereo not drawn) [S(+)-Isoproterenol (+)-bitartrate],105,97.6,91.8 (inactive),93.4 (inactive)
C=C1C(=O)OC2C1CCC(=C)C1CCC(=C)C12 (stereo unspecified) [Dehydrocostus lactone],83.9,64.3,110 (inactive),103 (inactive)
Cl.Cl.OCCN1CCN(CCC=C2c3ccccc3Sc3ccc(C(F)(F)F)cc32)CC1 [cis-(Z)-Flupenthixol dihydrochloride],86.1,102,102 (inactive),125 (inactive)
O=c1[nH]c2cc(C(F)(F)F)ccc2n1-c1cc(C(F)(F)F)ccc1O,101,95.9,96.6 (inactive),98.4 (inactive)
CCOC(=O)c1cnc2c(cnn2CC)c1NN=C(C)C [Etazolate],102,108,95.6 (inactive),103 (inactive)
